Experimental data reported in PubChem BioAssay (Tox21).
Records with an inconclusive call do not appear. Values without a mark were called inactive. The source made the active and inactive calls. The call rests on the fitted dose curve; in most records, active means well fitted activation curve with a large enough effect in the repeat runs; inconclusive means weak or mixed curves; inactive means no such curve, though single readings can be large or run the other way.

assay: qHTS assay for small molecules that induce genotoxicity in human embryonic kidney cells expressing luciferase-tagged ATAD5 (AID 651632); conditions: HEK293T ATAD5-luciferase induction, 16 h; series mostly up to 83.3 µM; activation: at the top concentration; further: nearly all actives have a fitted effect of over 15% in size
From the text: U.S. Tox21 Program National Center for Advancing Translational Sciences [NCATS] NIH Chemical Genomics Center [NCGC] U.S. Environmental Protection Agency [EPA] National Institutes of Environmental Health Sciences [NIEHS] National Toxicology Program [NTP] U.S. Food and Drug Administration [FDA] Tox21 Assay Overview: As cancer cells divide rapidly and during every cell division they need to duplicate their genome by DNA replication. The failure to do so results in the cancer cell death. Based on this concept, many chemotherapeutic agents were developed but have limitations such as low efficacy and severe side effects etc. A new cell based assay was developed to find the compounds that effectively block DNA replication either by directly damaging DNA or by inhibiting other cellular mechanisms. Enhanced Level of Genome Instability Gene 1 (ELG1; human ATAD5) protein levels increase in response to various types of DNA damage. Using a luciferase reporter-gene tagged with ATAD5, a cell-based assay [developed by Kyungjae Myung, NHGRI, NIH] was used to measure the induction of ATAD5 in human embryonic kidney cells (HEK293T). So, increase in luciferase activity can be used to identify the compounds that cause genetic stress.
Tox21 Assay Protocol Summary: For genotoxicity screening, 2,000 cells in 5 uL/well were dispensed into white, solid-bottom 1536-well plates using a Multidrop Combi (Thermo Scientific) dispenser. Following transfer of 23 nL compound or DMSO vehicle by a pin tool, the plates were incubated 16 hr at 37C and 5% CO2. 5 ul Amplite (AAT Bioquest, Inc.) was then added to each plate and following 30 min incubation at room temperature, luciferase activity was quantified on a ViewLux CCD-based plate reader.
On the % scale 0 is the no-effect control and ±100 the full control effect; potency means the concentration at half of the fitted maximal effect.

| Compound | activation | Potency |
| --- | --- | --- |
| COc1cc(C=C2CCC/C(=C\c3ccc(O)c(OC)c3)C2=O)ccc1O | -21% |  |
| CC(C)(C)c1cc(/C=C2\SC(=N)NC2=O)cc(C(C)(C)C)c1O | -12.3% |  |
| O=C(O)CCn1c2c(c3ccccc31)C[C@H](NS(=O)(=O)c1ccc(F)cc1)CC2 | 1.21% |  |
| Nc1cc(Cl)c([N+](=O)[O-])cc1O | 2.36% |  |
| CO[C@H]1C=CO[C@@]2(C)Oc3c(C)c(O)c4c(O)c(cc(O)c4c3C2=O)NC(=O)/C(C)=C\C=C/[C@H](C)[C@H](O)[C@@H](C)[C@@H](O)[C@@H](C)[C@H](OC(C)=O)[C@@H]1C |  | inactive |
| Oc1c(Br)cc(Br)c2cccnc12 | -3.43% |  |
| CNC(=O)c1cc(Oc2ccc(NC(=O)Nc3ccc(Cl)c(C(F)(F)F)c3)cc2)ccn1 | -18.1% |  |
| COc1cc(C(=O)NS(=O)(=O)c2ccccc2C)ccc1Cc1cn(C)c2ccc(NC(=O)OC3CCCC3)cc12 | -4.28% |  |
| CCCCCCC(C)Nc1ccc(Nc2ccccc2)cc1 (stereo not given) | -5.79% |  |
| COCC(=O)O[C@]1(CCN(C)CCCc2nc3ccccc3[nH]2)CCc2cc(F)ccc2[C@@H]1C(C)C | -18.5% |  |
| C[C@@H]1CC[C@H]2C(C)(C)[C@H]3C[C@@]12CC[C@@]3(C)O | -2.2% |  |
| C=CC(=O)OCC(O)COc1ccccc1 (stereo not given) | 4.61% |  |
| O=C(c1ccccc1)c1cc(Cl)ccc1O | -1.7% |  |
| Cc1occc1SSc1ccoc1C | -2.27% |  |
| Cc1c(C(=O)O)cccc1[N+](=O)[O-] | -0.726% [at 95.3 µM] |  |
| O=C1C=CC(=O)N1c1ccccc1 | -14.3% |  |
| CN1CCN(C2Cc3ccccc3Sc3ccc(Cl)cc32)CC1 (stereo not given) | -5.59% |  |
| C/C=C/C(=O)Oc1c(CCCCCC(C)C)cc([N+](=O)[O-])cc1[N+](=O)[O-] | -2.22% |  |
| CCCN(CCc1cccs1)[C@H]1CCc2c(O)cccc2C1 | -3.98% |  |
| C[C@@]12C(=O)OC(=O)[C@]1(C)C1CCC2O1 |  | 902 nM (active) |

| Compound | activation | Potency |
| --- | --- | --- |
| CC1(C)C(=O)N(Br)C(=O)N1Br | -1% |  |
| CN(Cc1cc(Br)cc(Br)c1N)C1CCCCC1 | -7.02% |  |
| C=C(C)C(=O)OCCC[Si](Cl)(Cl)Cl | 4.59% [at 95.3 µM] |  |
| O=S(=O)(O)CCCN1CCOCC1 | 1.79% |  |
| CSc1c(Cl)c(Cl)c(Cl)c(Cl)c1Cl | 1.74% |  |
| CCCCCCCC/C=C\CCCCCCCC(=O)OCCOC(=O)CCCCCCC/C=C\CCCCCCCC | 0.88% [at 95.3 µM] |  |
| Clc1ccccc1CN1CCc2sccc2C1 | -3.72% |  |
| C=CC(=C)CCC=C(C)C | 3.81% |  |
| C/C=C/C=N/NC(=O)c1ccncc1 | 1.35% |  |
| O=C1OC(=O)c2cccc3cccc1c23 | -1.7% [at 95.3 µM] |  |
| CCN(CC)CCOc1ccc(C(O)(Cc2ccc(Cl)cc2)c2ccc(C)cc2)cc1 (stereo not given) | -15.6% |  |
| S=P(N1CC1)(N1CC1)N1CC1 |  | inactive |
| CCOC(=O)N1CCC(=C2c3ccc(Cl)cc3CCc3cccnc32)CC1 |  | inactive |
| CC1=C(/C=C/C(C)=C/C=C/C(C)=C/C(=O)Nc2ccc(O)cc2)C(C)(C)CCC1 | -11.3% |  |
| CC(=O)Oc1ccc(C2(c3ccc(OC(C)=O)cc3)Oc3ccccc3NC2=O)cc1 | 4.65% |  |
| Cn1cnc2ncnc(N)c21 | 3.89% |  |
| Clc1ccc(C(Cn2ccnc2)OCc2ccsc2Cl)c(Cl)c1 (stereo not given) | -9.42% |  |
| O=C1NC2CCCCN2C12CCN(CCCN1c3ccccc3CCc3ccc(Cl)cc31)CC2 (stereo not given) | -6.78% |  |
| CCCCCCCCCCCCCC[n+]1ccccc1 | -15.7% |  |
| CC(C)(C)C1=CC(=O)C=C(C(C)(C)C)C1=O | -13.5% |  |
